Assay outcomes from PubChem.
The list is not random: actives were taken first. Their share in the collection is about 19%.
ELG1 repair inh – qHTS screen for small molecules that inhibit ELG1-dependent DNA repair in human embryonic kidney (HEK293T) cells expressing luciferase-tagged ELG1. HEK293T ELG1-luciferase reporter, luminescence, 16 h; DNA damage induced by 5-fluorouridine. Potency, µM (series often up to 46.1 µM), without a hit: top-dose activity change, negative = inhibition, hits mostly inhibitors. actives 2.3% (n = 330,000). AID 504467, 2011; note: potency is the fitted concentration of half-maximal effect; nearly all actives have a fitted effect of over 55% in size
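HEK293T cells expressing luciferase-tagged ELG1 (2,000/well) received 5-Fluorouridine plus compound or DMSO for 16 hr at 37 °C. Luciferase was read by ONE-Glo luminescence after 30 min at room temperature.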
IL1B secr inh – qHTS for Inhibitors of Inflammasome Signaling: IL-1-beta AlphaLISA Primary Screen; actives 4.7% (n = 360,000); activity change, % at 57.5 µM; THP-1 LPS/ATP IL-1B secretion, AlphaLISA, 16 h; active compounds read low; in the data active = activity change below about -50%; inconclusive = mostly about -30% to -49%
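THP-1 cells pretreated 1 hr with compounds (up to 57.5 uM final), then stimulated with LPS (250 ng/mL final) plus ATP (1.25 mM final); secreted IL-1B measured by AlphaLISA after 16 hr, decreased signal indicating inhibition.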
DT40 TDP1 no CPT – qHTS for Inhibitors of human tyrosyl-DNA phosphodiesterase 1 (TDP1): qHTS in cells in absence of CPT | AID 686978, 2013 | Potency, µM (doses to about 46.2 µM), inactives show at the highest dose activity change, negative = growth inhibition, hits mostly inhibitors | DT40 Tdp1-/- hTDP1 cells, no CPT, ATP luminescence, 48 h | actives 15% (n = 420,000); note: potency is the fitted concentration of half-maximal effect; nearly all actives have a fitted effect of over 55% in size
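DT40 Tdp1-/-;hTDP1 cells, no CPT (DMSO vehicle only), 400 cells/well; compounds pin-transferred; ≥48 hr, 37 °C; CellTiter-Glo 30 min RT dark, luminescence read.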
TDP1 cell CPT – qHTS for Inhibitors of human tyrosyl-DNA phosphodiesterase 1 (TDP1): qHTS in cells in presence of CPT; chicken DT40 Tdp1-/-;hTDP1 cells + 20 nM CPT, ATP luminescence, 48 h; Potency, µM (top dose mostly 46.2 µM), inactives show at the top dose activity change, negative = growth inhibition, actives largely listed as inhibitors; actives 12% (n = 420,000); AID 686979, 2013; note: potency is the fitted concentration of half-maximal effect; nearly all actives have a fitted effect of over 55% in size
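Chicken DT40 Tdp1-/- cells complemented with human TDP1, 400 cells/well, exposed to compounds plus 20 nM camptothecin for at least 48 h at 37 C; viability read as ATP content by CellTiter-Glo luminescence.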
Giardia kill – Small Molecules that selectively kill Giardia lamblia: qHTS; Giardia lamblia trophozoite viability; activity change, % at 7.66 µM, hits read low; actives 0.15% (n = 340,000); in the data active = activity change below about -80%; inconclusive = between about -30% and that limit;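 note: parasites exposed to compound for two days anaerobically before the ATP read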
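Compounds were tested on trophozoites seeded at 100 cells/well and held 48 hrs at 37 deg C anaerobically. An ATP-based luminescent kit measured the remaining live cells.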
TDP1 inh – qHTS Assay for Inhibitors of Tyrosyl-DNA Phosphodiesterase (TDP1). Tyrosyl-DNA phosphodiesterase 1 (Homo sapiens), Q9NUW8. actives 0.28% (n = 350,000). Potency, µM (titrated, usually from 130 µM), for inactives: top-dose activity change, negative = inhibition, hits mostly inhibitors. recombinant TDP1, AlphaScreen DNA substrate cleavage. AID 485290, 2010; note: potency is the fitted concentration of half-maximal effect; nearly all actives have a fitted effect of over 40% in size
Target sequence (Q9NUW8 whole entry, looked up): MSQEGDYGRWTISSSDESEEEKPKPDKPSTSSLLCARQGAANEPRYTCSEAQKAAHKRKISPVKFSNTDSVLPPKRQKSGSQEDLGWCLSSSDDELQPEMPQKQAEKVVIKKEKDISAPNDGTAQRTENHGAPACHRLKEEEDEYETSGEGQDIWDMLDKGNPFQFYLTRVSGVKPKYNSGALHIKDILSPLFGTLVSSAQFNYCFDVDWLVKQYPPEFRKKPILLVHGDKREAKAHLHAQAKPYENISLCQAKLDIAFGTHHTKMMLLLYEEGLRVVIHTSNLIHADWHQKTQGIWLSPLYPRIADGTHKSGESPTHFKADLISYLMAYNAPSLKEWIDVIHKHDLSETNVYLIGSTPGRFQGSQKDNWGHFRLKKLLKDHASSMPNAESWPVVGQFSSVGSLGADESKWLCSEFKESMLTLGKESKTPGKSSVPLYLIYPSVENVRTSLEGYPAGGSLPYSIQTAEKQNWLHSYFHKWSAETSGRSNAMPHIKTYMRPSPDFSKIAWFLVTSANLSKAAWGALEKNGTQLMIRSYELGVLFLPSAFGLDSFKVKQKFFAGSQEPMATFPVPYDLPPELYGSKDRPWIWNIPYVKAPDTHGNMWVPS
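Steps: enzyme plus compound, 15 min RT; add biotin/phosphotyrosine-FITC oligonucleotide (15 nM final), react 5 min; add donor/acceptor beads (10 ug/ml final), 10 min; read AlphaScreen. Tdp1 at 1 nM final.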
Starred values were filed as active, the others as inactive; ? = inconclusive; . = not tested or not shown; [ ] = another dose, or the depositor's remark. Unless noted, calls come from the whole dose curve; as a rule, active = well fitted curve in the direction sought with a large enough effect; inconclusive = small, poorly fitted or top-dose-only effect, or another doubt; inactive = no such curve, though single readings can be large; an effect the other way counts as inactive or inconclusive. % is set by controls: 0 for no effect and ±100 for the full control effect.

SMILES	ELG1 repair inh	IL1B secr inh	DT40 TDP1 no CPT	TDP1 cell CPT	Giardia kill	TDP1 inh
COc1ccc(NC(=O)CCOc2ccccc2C)cc1S(=O)(=O)N1CCCCC1	?	-60*	18µM*	29µM*	-14	-1%
O=C(COC(=O)c1ccc(O)cc1)Nc1ccccc1-c1ccccc1	?	10	21µM*	?	9	6%
CC(C)C[C@H]1CNC(=S)N1C[C@H]1CCCN1C[C@H](Cc1ccc(O)cc1)N1C[C@H](CC(C)C)N(CC2CCCCCC2)C1=S	.	?	21µM*	16µM*	.	.
CN(CC(=O)NCc1ccco1)C(=O)C1CC(=O)N(c2ccc3c(c2)OCCO3)C1 (stereo not given)	12%	1	?	-5%	27	2%
CC(C)(C)c1ccc(/C=C/C(=O)Nc2ccncc2)cc1	?	?	7.3µM*	10µM*	9	8%
Cc1cc(C)cc(CN2CCOc3ccc(CN4CCC(O)(c5cccnc5)CC4)cc3C2)c1	.	.	?	-2%[9.04 µM]	.	.
C[C@H](NC(=O)c1ncn2c1C(=O)N[C@@H](C)C2)c1ccccc1	.	30	?	-19%	.	.
Cc1c(-c2ccc(O)cc2)nn(-c2ccc(O)cc2)c1-c1ccc(OCCN2CCCCC2)cc1	.	.	30µM*	19µM*	.	19%[56.1 µM]
COc1ccccc1-c1noc(CCC(=O)N2CCN(c3cc(C)ccc3C)CC2)n1	?	14	15µM*	?	1	2%[56.1 µM]
CC1CC(C)CN(c2nc(NCc3ccco3)nc(N)c2[N+](=O)[O-])C1 (stereo not given)	?	21	15µM*	16µM*	35	3%
OCCNCCCOc1cc(Cl)ccc1Cl	?	-2	18µM*	?	8	5%
Brc1cccc(CNCc2ccncc2)c1	-9%	40	-17%	7%	-9	5%
Cc1ccc([C@H]2C[C@H](n3cc(C4CC4)nn3)[C@@H](O)CN2CC2CCCCC2)cc1	.	-13	18µM*	?	.	.
CCCCc1oc2ccccc2c1C(=O)c1cc(I)c(N(CC)CCOCC)c(I)c1	.	.	4.5µM*	7.1µM*	-4	5%
COc1ccc(N(CC(=O)NC(C)C)S(=O)(=O)c2ccc(NC(C)=O)cc2)cc1	?	9	-3%	6%	-1	1%
CN(Cc1nc2ccccc2c(=O)[nH]1)C(=O)c1ccccc1OCc1ccc(Cl)cc1	?	-21	?	-27%	9	0%
COc1ccc(OC)c(C2NC(=O)NC(C)=C2C(=O)Nc2ccc(F)cc2)c1 (stereo not given)	.	.	-7%	-2%	.	.
COc1ccc(C(=O)Nc2ccc(S(=O)(=O)N(C)c3ccccc3)cc2)cc1	.	-65*	16µM*	-25%	-2	.
CCCCCn1cc2c(c1-c1ccc(Cl)cc1)c(=O)n(C)c(=O)n2C	.	.	16µM*	16µM*	.	9%
OCCNCc1cc(Br)ccc1OCc1ccc(Cl)cc1Cl	-26%	?	9.2µM*	18µM*	-19	3%
CC1CCCCN1CCCNC(=O)c1ccc2c(c1)sc1nc(-c3ccc(F)cc3)cn12 (stereo not given)	.	.	3.3µM*	2.3µM*	.	5%
COc1ccc(NC(=O)C2CC2)cc1S(=O)(=O)N1CCOCC1	23%	-1	-12%	4%	?	0%
O=C(Nc1nccs1)c1nc(-c2ccccc2)n(-c2ccccc2)n1	?	11	?	?	-7	5%
Cc1cc(S(=O)(=O)N2CCC3(CC2)OCCN3S(=O)(=O)c2cccs2)ccc1F	-6%	-10	-29%	-24%	-14	-3%[0.505 µM]
CCOc1ccc(CNC(=O)c2cc3c(=O)n(C)c4ccccc4c3s2)cc1	.	.	2.6µM*	9.2µM*	.	2%
SMILES	ELG1 repair inh	IL1B secr inh	DT40 TDP1 no CPT	TDP1 cell CPT	Giardia kill	TDP1 inh
COc1cc([N+](=O)[O-])ccc1NC(=S)Nc1cc(C(=O)OC(C)C)cc(C(=O)OC(C)C)c1	?	-3	?	29µM*	-7	1%
CC(C)NC(=O)c1ccc(N(Cc2ccc(Cl)cc2)S(C)(=O)=O)cc1	-7%	1	-24%	-28%	?	3%
CCOc1ccc(CN(C)CC(=O)Nc2ccccc2C(=O)NC2CC2)cc1	15µM*	13	?	?	2	5%
CN=C(Nc1ccc(Br)cc1)SC1CC(=O)N(c2ccc(OC)cc2)C1=O (stereo not given)	?	-9	?	?	24	-1%
CCCCn1c(N)c(N(CCOC)C(=O)c2nn(CC)c(=O)c3ccccc23)c(=O)[nH]c1=O	23%	4	-1%	-30%	-1	.
CC(C)C[C@H]1CNC(=S)N1CC1CCCN1C[C@H](Cc1ccccc1)N1C[C@H](Cc2ccc(O)cc2)N(CC2CCCCC2)C1=S (stereo not given in full)	.	?	?	?	-8	.
CC(C(=O)NCc1ccccc1Cl)n1ccc2cc(S(=O)(=O)N3CCCCC3)ccc21 (stereo not given)	.	.	16µM*	16µM*	.	6%
CC(=O)c1ccc(NC(=O)c2nc(-c3ccccc3)n(-c3ccc(C)cc3)n2)cc1	.	.	18µM*	?	.	9%
CC1(C)N=C(c2ccc(F)cc2)C(=O)N1CC(=O)Nc1ccccc1Cl	.	.	16µM*	?	.	3%
CC(C)(C)c1cc(CCC(=O)NNC(=O)c2ccco2)cc(C(C)(C)C)c1O	2%	19	?	-8%	-2	3%
COc1ccc(Nc2cc(C(=O)NCc3ccccc3)c3ccccc3n2)cc1	.	.	-26%	?	.	-5%
CCC(C)(C)NC(=O)C(c1ccc(C)cc1)N(CCN1CCOCC1)C(=O)CNC(=O)c1cccs1 (stereo not given)	8%	2	-24%	?	1	6%
COc1ccc2c(c1)[C@H]1[C@H](CO2)[C@H](c2ccccc2)[C@]2(C)C(=O)Nc3ccc(Br)cc3C(=O)N12	15%	?	?	16µM*	-18	-4%
COc1ccc(-c2noc(CCC(=O)N3CCN(c4ccccc4OC)CC3)n2)cc1	?	0	21µM*	?	5	1%[56.1 µM]
O=C(/C=C/c1ccccc1)Nc1cccc(C(=O)NC2CC2)c1	.	-64*	-29%	-3%	-14	.
Cc1cc(Oc2ccc(-c3nnc(-c4ccccc4)o3)cc2[N+](=O)[O-])ccc1Cl	14%	0	?	?	?	4%
